Experimental data taken from the supplement of paper PMC10515830.
Structures can show the parent of a compound that is named as a salt.

Assays:
Details in all cases: 10 µM; exposure time 6 h
[1] = test system: Danio rerio larvae (5 dpf); assay: difference in excitability vs DMSO (percentage points); higher = more excitable than DMSO
Procedure, shortened: (§1)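 Wild-type 5 dpf zebrafish larvae in 96-well plates were given 100 µL egg water containing library compound at 10 µM final for 6 h. After 3 h of exposure, plates at 28.5 ℃ were photographed every 6 s during a 3-h programme of moving lines and 100 ms, 400Hz tones. Z-LaP Tracker (a DeepLabCut model) quantified each behaviour, averaged over 48 larvae per compound. Values are the compound mean minus the DMSO-vehicle control, in percentage points.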

[2] = test system: Danio rerio larvae (5 dpf); assay: difference in startle response vs DMSO (percentage points); higher = stronger startle than DMSO
Procedure, shortened: as §1

[3] = test system: Danio rerio larvae (5 dpf); assay: difference in activity during first hour vs DMSO (percentage points); higher = more activity than DMSO
Procedure, shortened: as §1

[4] = test system: Danio rerio larvae (5 dpf); assay: difference in habituation to acoustic stimuli vs DMSO (percentage points); higher = more habituation than DMSO
Procedure, shortened: as §1

[5] = test system: Danio rerio larvae (5 dpf); assay: difference in combined optomotor response to red, green and blue moving lines vs DMSO (percentage points); higher = stronger optomotor response than DMSO
Procedure, shortened: as §1

Structure (SMILES) | difference in excitability [1] | difference in startle response [2] | difference in activity during first hour [3] | difference in habituation to acoustic stimuli [4] | difference [5]
COc1ccc2cc(C(C)C(=O)O)ccc2c1 (single isomer, unassigned; (+)) [(+)-Naproxen] | 3.24 | 2.79 | -2.88 | 2.25 | -3.32
NCC[C@H](O)C(=O)N[C@@H]1C[C@H](N)[C@@H](O[C@H]2O[C@H](CN)[C@@H](O)[C@H](O)[C@H]2O)[C@H](O)[C@H]1O[C@H]1O[C@H](CO)[C@@H](O)[C@H](N)[C@H]1O [Amikacin] | 5.08 | 3.94 | 10.9 | 2.17 | 6.4
CCCS(=O)(=O)Nc1ccc(F)c(C(=O)c2c[nH]c3ncc(-c4ccc(Cl)cc4)cc23)c1F | -2.43 | -1.48 | -5.03 | 2.88 | -0.602
C#C[C@]1(O)CC[C@H]2[C@@H]3CCC4=CCCC[C@@H]4[C@H]3C(=C)C[C@@]21CC [Desogestrel] | 16.3 | -10.3 | 30.8 | -6.42 | -15.3
C#C[C@]1(O)CC[C@H]2[C@@H]3CCC4=CC(=O)CC[C@@H]4[C@H]3CC[C@@]21C [Norethindrone] | 4.84 | -3.95 | -0.842 | 2.6 | 11.2
COCCCOc1cc(C[C@@H](C[C@H](N)[C@@H](O)C[C@H](C(=O)NCC(C)(C)C(N)=O)C(C)C)C(C)C)ccc1OC [Aliskiren (hemifumarate)] | 16.6 | -3.2 | 10.2 | 0.61 | 3.27
CNC[C@H](O)c1ccc(O)c(O)c1 (racemic) [(±)-Epinephrine (hydrochloride)] | -0.953 | -6 | 37.7 | -7.58 | 4.53
CCCCN1C[C@H](O)[C@@H](O)[C@H](O)[C@H]1CO [N-Butyldeoxynojirimycin (hydrochloride)] | -7.96 | 4.45 | 16.1 | 5.5 | 4.55
CC(=O)CC(c1ccccc1)c1c(O)c2ccccc2oc1=O (racemic) [(±)-Warfarin] | 7.35 | -1.45 | -0.141 | -3.9 | -1.34
CNC1(C)C2CCC(C2)C1(C)C (stereo not given) [Mecamylamine (hydrochloride)] | 3.59 | -1.88 | -1.28 | -4.36 | 11.1
C[C@H](N)[C@H](O)c1cccc(O)c1 [Metaraminol (tartrate)] | 3.23 | 5.35 | -15.4 | -0.886 | -6.91
C[C@H](Cn1cnc2c(N)ncnc21)OCP(=O)(O)O [Tenofovir] | -6.21 | 0.269 | 0.971 | -2.1 | 5.37
CO[C@H]1C[C@@H]2CC[C@@H](C)[C@@](O)(O2)C(=O)C(=O)N2CCCC[C@H]2C(=O)O[C@H]([C@H](C)C[C@@H]2CC[C@@H](O)[C@H](OC)C2)CC(=O)[C@H](C)/C=C(\C)[C@@H](O)[C@@H](OC)C(=O)[C@H](C)C[C@H](C)/C=C/C=C/C=C/1C [Rapamycin] | 5.81 | -2.33 | 0.761 | -0.387 | 3.4
COCC(=O)Nc1c(I)c(C(=O)NCC(O)CO)c(I)c(C(=O)N(C)CC(O)CO)c1I (stereo not given) [Iopromide] | 3 | -1.37 | 11.3 | 1.33 | 5.16
O=C1[C@H](CC[C@H](O)c2ccc(F)cc2)[C@@H](c2ccc(O)cc2)N1c1ccc(F)cc1 [Ezetimibe] | 3.43 | 3.17 | -1.12 | -7.52 | 7.17
NNCCc1ccccc1 [Phenelzine (sulfate)] | -5.16 | 2.45 | -14.5 | 5.81 | 2.16
CCN1CC(CCN2CCOCC2)C(c2ccccc2)(c2ccccc2)C1=O (stereo not given) [Doxapram (hydrochloride hydrate)] | 1.64 | -4.79 | 16.8 | -5.51 | 1.89
Cc1ccc(Sc2ccccc2N2CCNCC2)c(C)c1 [Vortioxetine (hydrobromide)] | -0.102 | 7.18 | -8.07 | -14.1 | -11.4
Cc1nnc(C(C)C)n1C1C[C@H]2CC[C@@H](C1)N2CC[C@H](NC(=O)C1CCC(F)(F)CC1)c1ccccc1 (stereo in doubt) [Maraviroc] | 11.9 | -3.97 | 5.94 | -1.89 | 4.5
N#Cc1ccc2[nH]cc(CCCCN3CCN(c4ccc5oc(C(N)=O)cc5c4)CC3)c2c1 [Vilazodone (hydrochloride)] | 12.6 | -3.13 | -16.6 | -3.2 | -4.96
CN1CCC[C@H]1c1cccnc1 (racemic) [(±)-Nicotine] | 9.04 | -8.45 | 50 | -10.6 | -14.9
C[C@@H]1CCO[C@H]2Cn3cc(C(=O)NCc4ccc(F)cc4F)c(=O)c(O)c3C(=O)N12 [Dolutegravir] | 9.08 | 3.83 | 7.43 | 1.07 | 7.64
CC(O)(P(=O)(O)O)P(=O)(O)O [Etidronate (sodium salt)] | 5.12 | 2.23 | 11.4 | -1.7 | 4.9
O=C1CCCC(=O)C1C(=O)c1ccc(C(F)(F)F)cc1[N+](=O)[O-] [Nitisinone] | -4.15 | -6.23 | 19.7 | -0.151 | 0.618
C[C@@H](O)[C@H]1C(=O)N2C(C(=O)O)=C(S[C@@H]3CN[C@H](CNS(N)(=O)=O)C3)[C@H](C)[C@H]12 [Doripenem (hydrate)] | 0.847 | -3.28 | 18.4 | -1.56 | -1.12
